# VDR inhibitor: blocks the human vitamin D receptor; AID 504847; Potency, µM, without a hit: max response, negative = inhibition, most hits filed as inhibitors; actives 0.93% (n = 400,000); VDR-SRC2-3 peptide fluorescence polarization, 2 h; note: potency is the fitted concentration of half-maximal effect
#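 The screen uses fluorescence polarization to detect compounds that interfere with recruitment of the SRC2-3 coactivator peptide to VDR; plates are read after 2 h at room temperature.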
# GLS inh: inhibitors of human glutaminase (GLS) | O94925 | GLS enzymatic activity, qHTS titration | Potency, µM (top dose mostly 45.5 µM), without a hit: at the highest dose activity change, negative = inhibition, actives largely listed as inhibitors | actives 0.21% (n = 410,000) | AID 624170; note: potency is the fitted concentration of half-maximal effect
#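 Assay buffer: 45 mM KH2PO4 pH 8.2, 0.02% Tween-20. hKGA acts on L-glutamine (1 mM solution added); product glutamate is reported by an oxidase/peroxidase Amplex Red coupling, with fluorescence taken at baseline and 30 min.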
# PLK1 PBD block: inhibitors of human PLK1 polo-box domain binding; Plk1 PBD binding of FITC phosphopeptide, fluorescence polarization; Potency, µM, for inactives: max response, negative = inhibition, usual class: inhibitors; actives 2.8% (n = 360,000); AID 720504; note: potency is the fitted concentration of half-maximal effect; series mostly up to about 57 µM; nearly all actives have a fitted effect of over 65% in size
# PI4K2A inh: PI4K2A (human) kinase inhibition. purified PI4K2A, ADP-Glo luminescence, 1 h; stronger effect = lower value. actives 0.13% (n = 420,000). activity change, negative = inhibition, % at 76.9 µM. Q9BTU6. AID 1346378; in the data active = activity change below about -50%; inconclusive = mostly about -30% to -49%;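 note: -100% = wells without enzyme as full effect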
#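 PI4K2A activity was measured by ADP-Glo luminescence: enzyme (4 ug/mL stock) and phosphatidylinositol (1.2 mM stock) in Tris pH 7.5/MgCl2/EGTA/Triton X-100 buffer were reacted with ATP (300 microM stock) for one hour at ambient temperature.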
# GCN5L2 inh: inhibitors of human GCN5L2 histone acetyltransferase. Q92830. GCN5L2 HAT assay, ThioGlo1 CoA-SH fluorescence. Potency, µM (titrated, usually from 58.9 µM), inactives show at the highest dose activity change, negative = inhibition, usual class: inhibitors. actives 0.21% (n = 390,000). AID 504327; note: potency is the fitted concentration of half-maximal effect
# Target sequence (Q92830 whole entry, looked up): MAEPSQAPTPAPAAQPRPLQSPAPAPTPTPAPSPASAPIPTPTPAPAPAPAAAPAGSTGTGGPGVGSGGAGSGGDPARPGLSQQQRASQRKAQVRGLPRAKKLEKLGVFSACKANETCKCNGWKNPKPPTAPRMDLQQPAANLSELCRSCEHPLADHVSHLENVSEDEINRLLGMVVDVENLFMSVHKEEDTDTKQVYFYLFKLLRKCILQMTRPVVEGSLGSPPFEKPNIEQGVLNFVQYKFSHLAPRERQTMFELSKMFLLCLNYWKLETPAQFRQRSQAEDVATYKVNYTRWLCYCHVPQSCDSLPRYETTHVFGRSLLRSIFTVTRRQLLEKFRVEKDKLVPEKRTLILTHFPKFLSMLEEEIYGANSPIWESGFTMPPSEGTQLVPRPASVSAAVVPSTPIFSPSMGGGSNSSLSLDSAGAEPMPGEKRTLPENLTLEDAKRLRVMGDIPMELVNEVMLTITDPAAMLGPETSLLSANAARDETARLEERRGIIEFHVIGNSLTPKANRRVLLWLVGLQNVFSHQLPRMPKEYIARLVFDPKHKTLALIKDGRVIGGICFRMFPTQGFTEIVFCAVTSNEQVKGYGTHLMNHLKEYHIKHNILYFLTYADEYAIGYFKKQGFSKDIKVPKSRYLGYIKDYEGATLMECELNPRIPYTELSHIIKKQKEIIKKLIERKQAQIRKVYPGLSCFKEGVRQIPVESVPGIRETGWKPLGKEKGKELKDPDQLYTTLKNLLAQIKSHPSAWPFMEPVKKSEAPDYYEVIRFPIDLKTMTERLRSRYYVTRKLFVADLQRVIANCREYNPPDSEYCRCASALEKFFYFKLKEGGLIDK
#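 GCN5L2 (20nM final) in 50mM HEPES, 0.1mM EDTA pH 7.5, 0.01% Tween-20 was preincubated 15 min at room temperature with compound, then given ThioGlo1 (50uM), H3(1-25) peptide (75uM) and acetyl-CoA (70uM); CoA-thiol fluorescence (Ex340/Em540) was read at 0 and 20 min.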
# * = called active by the depositor; ? = inconclusive; nt = not tested or not shown; ! = not confirmed by another sample. Hits are enriched below; roughly 3.1% of the tested compounds scored in any of these assays. Unless noted, calls come from the whole dose curve; as a rule, active = well fitted curve in the direction sought with a large enough effect; inconclusive = small, poorly fitted or top-dose-only effect, or another doubt; inactive = no such curve, though single readings can be large; an effect the other way counts as inactive or inconclusive. Unless noted, % is set by controls: 0 for no effect and ±100 for the full control effect.
SMILES,VDR inhibitor,GLS inh,PLK1 PBD block,PI4K2A inh,GCN5L2 inh
CC1CCC(NC(=O)CCS(=O)(=O)c2ccc3c(c2)NC(=O)CS3)CC1 (centres undefined),-15%,-2%,-4%,3,-16%
COC(=O)CSc1nc(N)c(C#N)c(-c2ccc(O)cc2)c1C#N,6%,11µM*,-10%,5,-10%
CC1(OC(=O)c2cccs2)C(=O)C=C2C=C3CCCN3C=C2C1=O (centres undefined),?,16µM*,?,?,-3%
COc1ccc2[nH]cc(CCNc3ncncc3-c3ccc(C(=O)N(C)C)cc3)c2c1,-7%,nt,nt,nt,-10%
O=C(/C=C/c1cccnc1)c1ccccc1O,?,-10%,-21%,7,-7%
Cc1ccc(C(=O)/C=C/C(=O)c2ccc(C)cc2)cc1,?,2.8µM*,1.7µM*,-1,-19%
Cn1c(N)c(C(=O)COC(=O)C2(c3ccc(Cl)cc3)CCCC2)c(=O)n(C)c1=O,-23%,?,3µM*,4,-5%
Cc1cccc(N2CCN(C(=O)c3ccc(NC4=NC5CS(=O)(=O)CC5S4)cc3)CC2C)c1 (centres undefined),-29%,28%,24µM*,5,-2%
COc1ccccc1C(=O)Nc1ccc2c(c1)nc1n2CCN(C2CCCCC2)C1,?,20%,17µM*,-2,-1%
O=c1[nH]c2ccccc2c(=O)n1CCCl,nt,nt,nt,-5,nt
CC(C)[C@H]1Cn2nnc(-c3ccccc3)c2Cn2c3ccccc3c(=O)n21,nt,nt,nt,-5,nt
CC(Oc1cccc(Cl)c1)C(=O)Nc1nc(-c2ccccn2)cs1 (centres undefined),3%,-4%,19µM*,-4,-10%
COC(=O)[C@@]12CCCCC3=C1N(CCC3)C(=O)[C@H]2CC(=O)NCc1cccc(C(F)(F)F)c1,nt,nt,nt,-3,nt
COc1ccc(OC(C)C(=O)Nc2ccc(F)cc2F)cc1 (centres undefined),3%,-1%,21µM*,-9,-5%
CC(=O)NC(Cc1ccc2c(c1)OCO2)C(=O)N1CCCC1 (centres undefined),nt,nt,nt,-2,nt
Nn1c(SCc2cn3cc(Cl)ccc3n2)nnc1-c1ccncc1,?,-14%,11µM*,-1,-9%
Cc1sc2nc[nH]c(=S)c2c1-c1ccccc1,89µM*,?,?,-3,-6%
C=CCN1C(C(=O)OC)CN(Cc2cn(Cc3ccc(F)cc3)nn2)CCS1(=O)=O (centres undefined),nt,nt,nt,-9,nt
COc1ccc(N=C2S/C(=C\c3ccc(OC(C)C(=O)O)c(OC)c3)C(=O)N2CCc2c[nH]c3ccccc23)cc1 (centres undefined),40µM*,2%,?,-2,?
COc1cc2ccc(=O)oc2cc1O,6%,25%,5%,0,32µM*!
O=C(CCN1C(=O)/C(=C/c2cccs2)SC1=S)Nc1ccc(C(=O)O)c(O)c1,9%,10%,27µM*,-5,?
c1ccc(N2CCN(c3nc4cc5c(cc4s3)OCO5)CC2)cc1,?,-1%,27µM*,0,-9%
Cc1cc(C)nc(NC(=S)NC(=O)c2ccccc2F)n1,6%,1%,-4%,0,nt
CCCCC(=O)Nc1sc2c(c1C#N)CC(C)(C)OC2,79µM*,?,27µM*,2,2%
COC(=O)c1ccc(OCC2c3cc(OC)c(OC)cc3CCN2C(=O)c2ccc(OC)cc2)cc1 (centres undefined),-3%,4%,nt,-2,1%
SMILES,VDR inhibitor,GLS inh,PLK1 PBD block,PI4K2A inh,GCN5L2 inh
COc1ccc(C(=O)CSC#N)cc1OC,?,8%,24µM*,-9,-9%
CCN(CC)C(=O)CC[C@@H]1CC[C@]2(CCCN(C(=O)c3cccnc3)C2)O1,nt,nt,nt,6,nt
S=C(NCCc1ccccc1)N1CCc2ccccc2C1,-14%,-9%,-1%,5,1%
CNCCOc1nc(N2CCOCC2)nc(C)c1[N+](=O)[O-],-9%,-2%,-3%,1,-1%
CC(=O)N1CCc2cc(S(=O)(=O)NCCC(=O)NCc3ccc(Cl)cc3)ccc21,nt,nt,nt,-3,nt
CCCc1cc(C(N)=O)c(NC(=O)C2CCCO2)s1 (centres undefined),-28%,-10%,11µM*,8,-18%
CC1(C)CC(=O)C=C(c2cccc(Br)c2)C1,?,9%,27µM*,-2,-10%
CCCCCCCC/C=C\C/C=C\C/C=C\CCCC(=O)O,-2%,nt,nt,nt,-8%
COc1ccc(/C=C2\CC3(OC(=O)C4CCCC4)CCCN2C3)cc1 (centres undefined),nt,nt,nt,1,nt
CN(C)c1ccc(/C=N\NC(=O)c2cccc(S(=O)(=O)N(C)C)c2)cc1,nt,nt,nt,-4,nt
COc1ccc(C(=O)COC(=O)c2ccc(OC)c(OC)c2)cc1OC,0%,-3%,-6%,-2,2%
O=C(CCCN1C(=O)S/C(=C/C=C/c2ccccc2)C1=O)Nc1ccc(C(=O)O)cc1,32µM*,-28%,30µM*,-8,-16%
CC(C)C(c1nnnn1C(C)(C)C)N1CCN(c2cccc(Cl)c2)CC1 (centres undefined),-3%,?,3µM*,-2,-6%
CNc1cnn(-c2ccccc2)c(=O)c1Cl,-19%,-15%,11µM*,4,0%
CCOC(=O)/C(C#N)=C1\CCCN1CC(N)=S,?,-13%,21µM*,0,3%
NS(=O)(=O)c1ccc(-c2ccc(/C=C3\NC(=S)NC3=O)o2)cc1,79µM*,-8%,?,-4,-3%
Cc1nnnn1/C(=C\c1ccccc1)C(=O)OCC(=O)Nc1ccc(Cl)cc1F,40µM*,3%,-29%,13,-1%
O=C(OCc1cn(Cc2ccc(C(F)(F)F)cc2)nn1)N1CCCC1,nt,nt,nt,-7,nt
O=C(Cc1ccccc1)N/N=C/c1cc(Br)cc(Br)c1O,19%,20%,-26%,0,?
CC(=O)N1CCN(CC(=O)Nc2sccc2C#N)CC1,-5%,14%,24µM*,-1,-2%
COC(=O)c1ccc(N)cc1O,3%,6%,-13%,-2,-6%
COc1ccc(OC(C)C(=O)Nc2ccccc2F)cc1 (centres undefined),-7%,-10%,3%,-1,0%
CCCNC(=O)c1nn2c(C(F)(F)F)cc(-c3ccccc3)nc2c1Br,1%,8%,-3%,-11,-2%
O=C1/C(=C\c2cc([N+](=O)[O-])ccc2O)SC(=S)N1Cc1ccc(Cl)cc1,?,1%,-12%,19,-13%
c1ccc(Cc2nnc3sc(C4COc5ccccc5O4)nn23)cc1 (centres undefined),?,-1%,15µM*,8,-4%
Oc1c(CN2CCOCC2)cc(-c2ccccc2)cc1CN1CCOCC1,-7%,35%,-3%,2,-5%

# Screens (PubChem)
